# Bioassay records from PubChem.
# aSyn UTR act: Activators working through SNCA 5'UTR binding (MLPCN); activity score, % (tested at 7.5 µM), hits read low; 300,000 tested, 7.1% active; AID 1814; alpha-synuclein 5'UTR reporter, activators screen; in the data active means activity score below about -60%
# Numbers stand for hits; – = inactive. A selection follows.
SMILES,aSyn UTR act
CC(=O)c1c(C)[nH]c(C(=O)Nc2nccs2)c1C,-135
CC(=O)Nc1nc2ccccc2n1Cc1ccccc1Cl,–
Clc1ccc(CSc2ccc(-c3ccco3)nn2)cc1,-164.6
COC1c2ccccc2C(=O)N1CCc1ccc(Cl)cc1 (stereo unspecified),-73
Cc1oc(=O)c(NC(=O)c2cccc(Cl)c2)cc1C(=O)c1ccccc1,-237
Cc1cc(C)nc(SCC2COc3ccccc3O2)n1 (stereo unspecified),-71
CN1CCc2c(sc(NC(=O)C3COc4ccccc4O3)c2C(N)=O)C1 (stereo unspecified),-117
Cc1c(C(=O)OCC(=O)N2C(C)CCCC2C)oc2ccccc12 (stereo unspecified),-118.1
Cc1ccc(N=Nc2ccc3ccccc3c2O)cc1,–
CC(=O)c1c(C)[nH]c(C(=O)OCc2ccc(Br)cc2)c1C,-74.4
O=C(Nc1ccc2c(c1)oc1ccccc12)c1cccnc1,-190
CC(=O)c1c(C)[nH]c(C(=O)OCc2cccc(C)c2)c1C,-89.6
COc1ccc(NC(=O)c2ccccc2NC(=O)CSc2ccccc2)cc1,-79
CCOC(=O)C1CCN(C(=O)/C=C/c2ccc3c(c2)OCO3)CC1,-74
O=C(N/N=C/c1sc(N2CCOCC2)nc1-c1ccccc1)c1cccc(S(=O)(=O)N2CCCC2)c1,–
Cc1nc(-c2ccccc2)nc2[nH]c(=O)n(-c3ccccc3)c(=O)c12,-93
O=C(Cn1sc2ccccc2c1=O)NC12CC3CC(CC(C3)C1)C2,-91.8
Cc1c(C(=O)NC(=S)NCC(C)C)oc2ccccc12,-191
CN1C=C/C(=C\c2cc[n+](C)c3ccccc23)c2ccccc21,–
COc1ccc(/C(N)=N/OC(=O)c2cccc([N+](=O)[O-])c2C)cc1,-113
c1ccc(-c2csc(-c3cccnc3)n2)cc1,-77.5
CCN(CC)S(=O)(=O)c1cc(OC)ccc1N=Nc1ccc(O)c2ncccc12,–
Cc1ccccc1-c1cc(-c2ccccc2O)n[nH]1,-183
Nc1cccc(-c2nc3ccccc3[nH]2)c1,-170
COc1ccc(CCn2c(-c3ccccc3)nc3c(c(=O)c4ccccc4n3C)c2=O)cc1,-86
SMILES,aSyn UTR act
c1ccc(-c2nnnc3ccccc23)cc1,-165
O=C(Nc1cccc2ccccc12)C12CC3CC(C1)CC(n1cnc([N+](=O)[O-])n1)(C3)C2,–
Cc1nn(C)c(C(=O)NNC(=S)Nc2ccc(Cl)cc2)c1[N+](=O)[O-],-71
CC(=O)c1cc(C#N)c(SCC(=O)OC(C)(C)C)nc1C,-116
CCC(C)(C)C1CCc2[nH]nc(C(=O)N/N=C(\C)c3ccco3)c2C1 (stereo unspecified),-136
O=C(CCCc1ccccc1)NC12CC3CC(CC(C3)C1)C2,-151
Nc1nnc(/C=C/c2cccc([N+](=O)[O-])c2)s1,-64
CCC(=O)Nc1ccc(-c2csc(C)n2)cc1,-80.5
CC(=O)Nc1ncc(N=Nc2cccc(C(F)(F)F)c2)s1,-78.5
COc1cc(/C=c2\sc3n(c2=O)CCCN=3)ccc1O,-101.8
O=C(N/N=C/c1cc([N+](=O)[O-])ccc1O)c1ccc(COc2ccc3c(c2)CCC3)o1,–
CCOC(=O)C1CCN(c2ncnc3c2cnn3-c2ccc(Cl)cc2)CC1,–
COc1ccc(OC)c(Cc2nnc(CCC(=O)N3CCN(C4CCCC4)CC3)o2)c1,-74.0
COc1ccc2cc(-c3ccn[nH]3)ccc2c1,-123.7
Cc1cccc(-n2ncc3c(N(C)Cc4ccccc4)ncnc32)c1,-169
O=C(Nc1ccc2c(c1)ncn2-c1ccccc1)c1ccco1,-131
CCCCCc1ccc(-c2nnc(N)s2)cc1,-98
O=C(COc1ccccc1[N+](=O)[O-])N/N=C/c1cccc(OC(=O)c2ccc3c(c2)OCO3)c1,-157
C=CCOc1ccc2c(OC)c3ccoc3nc2c1OC,-81
Cc1cc(C)nc(NC(=O)c2ccc3c(c2)OCO3)c1,-94.1
CC(=O)Nc1ccc(SCCCC(=O)c2ccccc2)cc1,-161
COC(=O)c1ccc(Nc2nc(C)cc(C)n2)cc1,-83
COc1ccc2nc(NC(=O)CSc3nnnn3C)sc2c1,-122
COc1ccc(C(=O)N/N=C(/C)c2cccc(NC(=O)C(F)(F)F)c2)cc1,-108
O=C(Cc1ccc(Cl)cc1)Nc1ccc(Br)cc1,-67.3
SMILES,aSyn UTR act
CCOc1ccc(/C=C\C(C)=N\O)cc1,-150
Fc1ccc(Nc2ccnc(Nc3ccc(F)cc3)n2)cc1,-93.5
NC(=O)Nc1ccc2c(c1)OCCO2,-112.9
COc1ccc(C(=O)c2c(C(F)(F)F)oc3c2C(=O)c2ccccc2C3=O)cc1,–
CN(c1nc(-c2ccc(Br)cc2)cs1)C1CCS(=O)(=O)C1 (stereo unspecified),-111.9
Nn1c(SCC(=O)Nc2ccc(F)cc2F)nnc1C1CCCCC1,-64
c1csc(-c2ccc3ccccc3n2)c1,-140
Cc1cccc(C(=O)NNC(=O)c2ccccc2O)c1,-76
O=C(Nc1ccc(N2CCCC2)c(Cl)c1)c1ccco1,-113
CC(=O)c1ccc(OCc2ncc(C(F)(F)F)cc2Cl)cc1,-81.0
O=C(Nc1nc2ccccc2[nH]1)c1cccc([N+](=O)[O-])c1,-250.4
COc1ccc(NC(=O)c2cc3c([nH]c4ccccc43)c(C)n2)cc1,-84
Cc1nn(C)c(C)c1C(C)NC(=O)c1cc(COc2ccc(F)c(F)c2)on1 (stereo unspecified),-67.5
O=C(/C=C/Nc1ccc(F)cc1)c1ccc(Br)cc1,-181
CCn1c2ccccc2c2cc(NC(=O)CN(C)CC(=O)Nc3ccc(N4CCOCC4)cc3)ccc21,-143.3
CCCOc1ccc(C(=O)Nc2ccccc2[N+](=O)[O-])cc1,-401
CCn1cc(Br)c(C(=O)Nc2ccc(F)c(Cl)c2)n1,-110
Cc1ccccc1OCC(O)Cn1c(=N)n(Cc2ccccc2)c2ccccc21 (stereo unspecified),–
CCOC(=O)C1CCN(C(=O)/C=C/c2cccs2)CC1,-70
COc1ccc(CNC(=O)c2noc3c2CCCC3)cc1,-103
O=C(Nc1ccc(NC(=O)C2CC2)nc1)c1cccc(F)c1,-161
CCC(=O)N1CCN(c2nc3ccc(Br)cc3s2)CC1,-117
CCOc1ccccc1C(=O)Nc1nnc(CC)s1,-93
O=C(Nc1nnc(-c2ccccc2)o1)C1CCCCC1,-62.7
COC(=O)c1sc2nc(-c3ccco3)ccc2c1N,-236.4
SMILES,aSyn UTR act
O=C(NC(=S)Nc1ccc2cn[nH]c2c1)c1ccccc1,-173
CC(=O)c1cc(-c2ccccc2)n(CC(=O)NC2CCCC2)c1C,-64.9
Cc1ccc(NC(=O)CCCc2ccccc2)c([N+](=O)[O-])c1,-76.3
COc1ccc(/C(N)=N/OC(=O)Cc2cccs2)cc1,-129
CC1CCCCC12NC(=O)N(CC(=O)NC(=O)Nc1ccc3c(c1)OCCO3)C2=O (stereo unspecified),-169
O=C(Nc1ccc(C(=O)N2CCCC2)cc1)c1ccc2c(c1)OCO2,-68.6
CC(=O)Nc1ccc(-c2cn3c(n2)SCC3)cc1,-83
O=[N+]([O-])c1ccc(CSc2nc3ccccc3o2)cc1,-133
Cc1[nH][nH]c(=O)c1C=Nc1ccc(C(F)(F)F)cc1,-77
Cc1nn(Cc2ccc(Cl)cc2)c(C)c1NC(=O)c1cc(-c2ccc3c(c2)OCO3)on1,–
Cc1cc(/C=c2/sc3nc4ccccc4n3c2=O)c(C)n1-c1ccccn1,–
CN(C)/C=N/c1nc2ccc3c(c2s1)CCCC3,-138.1
CCCc1ccc(C(=O)O/N=C(\N)c2ccccn2)cc1,–
CC(=O)c1ccc(-c2nnc(CCC(=O)N3CCCC(C(=O)CC(C)C)C3)o2)s1 (stereo unspecified),-157
O=Cc1s/c(=N\S(=O)(=O)c2ccccc2)n(CCCCl)c1Cl,–
O=C1c2ccccc2C(=O)N1CCc1ccccc1,-70
